Compound activity from PubChem.
Compounds with a hit are over-represented: about 2.1% of the library has one in this group of screens.
GSIS activator: GLuc luminescence reporter in INS-1E cells, primary screen for activators of glucose-dependent secretion of insulin; INS-1E GLuc reporter insulin secretion, 2-3 h; activation, % at 16.6 µM; 370,000 compounds, 0.61% hits; AID 743287;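 active = lowest replicate activation of at least 40%, so every replicate reaches that level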
Env fusion inh: HIV envelope-mediated fusion inhibition | HeLa-JRFL Env/CEM21 cell fusion, luciferase | inhibition, % at 12.3 µM | 360,000 compounds, 1.1% hits;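 active = mean replicate inhibition score of at least 50 and every replicate individually at or above 50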
NSD2 inh: inhibitors of human histone methyltransferase NSD2; NSD2 peptide methylation, AlphaScreen, 120 min; inhibition, % at 12.5 µM; 310,000 compounds, 0.54% hits; AID 743445; in the data active = inhibition above about 50%
MLL AF4-AF9 inh: blocks AF4 peptide binding to human AF9. P42568. AlphaScreen, biotin-AF4 peptide binding to FLAG-AF9. inhibition, % at 10 µM. 350,000 compounds, 0.47% hits. AID 651704;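 active = every replicate reaching a set inhibition limit, whatever the replicate mean, cut at about 25% in these data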
PGC1a acetyl inh: modulators of PGC1a acetylation. U2OS PGC1a acetylation, AlphaScreen anti-acetyl-lysine; with virally co-expressed GCN5 acetyltransferase. inhibition, % at 15.6 µM. 350,000 compounds, 0.17% hits. AID 651687;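 active = every replicate shows inhibition of at least 40%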
Hits are given with their value; 0 = inactive; ? = inconclusive; - = no result given; ! = a repeat was not active; [ ] = dose if it differs, or a comment.

SMILES	GSIS activator	Env fusion inh	NSD2 inh	MLL AF4-AF9 inh	PGC1a acetyl inh
COc1cccc(-c2ccc3c(c2)N(Cc2cccc(F)c2)C(=O)C(C)S3)c1 (centres undefined)	42	?	0	0	0
CC(C)C[C@H](NC(=O)[C@H](Cc1ccccc1)n1c(=O)[nH]c2ccccc2c1=O)C(=O)N1CCC[C@H]1C(=O)O	-	-	-	0	0
CCOCC(=O)Nc1ccc(C)c(Cl)c1	-	0	0	-	0
CC(C)(C)OC(=O)N(CCc1ccccc1)Cc1cccc(OCc2cccc(NC(=O)c3ccccc3)c2)c1	0	66	-	0	0
Cc1ccc(S(=O)(=O)N(C)C[C@@H]2Oc3cc(C4=CCCC4)ccc3S(=O)(=O)N([C@@H](C)CO)C[C@H]2C)cc1	0	58[16.7 µM]	-	0	0
C[C@@H]1CN([C@H](C)CO)S(=O)(=O)c2ccc(-c3ccc(F)cc3)cc2O[C@H]1CN(C)Cc1cccc(F)c1	58	0	-	-	0
CS(=O)(=O)c1ncc(Cl)c(C(=O)Nc2ccc3ccccc3c2)n1	0	0	0	0	-
COc1ccc(-c2cccc(C(=O)Nc3ccc(C)cc3)c2)cc1	98.6	0	0	-	0
C[C@@H]1CN([C@@H](C)CO)C(=O)Cc2cc(NS(=O)(=O)c3ccc(F)cc3)ccc2O[C@@H]1CN(C)Cc1ccc(Cl)c(Cl)c1	0	0	-	-	0
CC1(Cc2cccc(F)c2)C(=O)Nc2ccc(S(=O)(=O)NC3CCCCC3)cc21 (centres undefined)	0	58	0	0	0
COCC(=O)N1CC2(C1)CN(S(C)(=O)=O)[C@H](CO)c1[nH]c3cc(OC)ccc3c12	0	-	-	0	0
O=C(CSc1n[nH]c(=O)n1C1CC1)Nc1cc(Cl)ccc1Oc1ccccc1	0	128	0	-	0
CCc1nc2c(OCc3ccc(C#N)cc3)cccn2c1N(C)C(=O)c1ccc(C)cc1	0	0	0	0	0
COc1cccc(CNC23CC4CC(CC(C4)C2)C3)c1OCc1ccccc1	0	62	0	0	0
COc1ccc(Cc2c(-c3ccco3)nc3ccc(Br)cn23)c(C)c1	0	0	-	0	0
O=C(CCCn1c(=S)[nH]c2cc3c(cc2c1=O)OCO3)N1CCN(c2ccccc2)CC1	-	0	-	-	-
CN(C)S(=O)(=O)c1cccc2c1C(=O)c1ccccc1C2=O	0	-	0	0	-
Cc1ccc(S(=O)(=O)N(C)C[C@@H]2Oc3ncc(Br)cc3C(=O)N([C@@H](C)CO)C[C@@H]2C)cc1	0	57.9[16.7 µM]	-	-	0
O=C(/C=C/c1ccc(Cl)c([N+](=O)[O-])c1)Nc1cccc(NC(=O)c2ccco2)c1	0	0	0	0	0
COc1ccc2c3c(n(C)c2c1)[C@H](CO)N(C(=O)Nc1ccc(F)cc1)CC31CCN(Cc2cccnc2)CC1	0	-	-	0	0
CCCCCCCCOC(=O)C1=C(C)Nc2nnnn2C1c1cccs1 (centres undefined)	42.6	0	0	-	0
COCCn1c(=S)[nH]c2sc3c(c2c1=O)CCCC3	45	0	0	0	-
C=CCNc1nc(N)c([N+](=O)[O-])c(NCCO)n1	82	0	0	-	0
O=C(CC1C(=O)NCCN1Cc1cccc(F)c1)NC1CCCCC1 (centres undefined)	-	91	0	0	-
O=C(/C(C=Nc1cccc(C(F)(F)F)c1)=C(/O)c1ccco1)C(F)(F)F	0	0	0	-	0
SMILES	GSIS activator	Env fusion inh	NSD2 inh	MLL AF4-AF9 inh	PGC1a acetyl inh
Cc1[nH]n(-c2ccccc2)c(=O)c1C(C[N+](=O)[O-])c1ccccc1Cl (centres undefined)	-	-	0	-	0
CS(=O)(=O)NNC(=O)C1Cc2c(ccc3ccccc23)O1 (centres undefined)	0	0	0	0	0
O=C(CC1C(=O)NCCN1Cc1cccc(F)c1)NC1CCC1 (centres undefined)	0	0	0	0	0
CC(C)(C)c1cc(NC(=O)c2cccc(S(=O)(=O)N3CCOCC3)c2)no1	0	0	0	-	0
O=C(CSc1nnnn1-c1ccc2c(c1)OCO2)NCc1ccccc1	0	0	0	-	0
CC1CCCN(C(=O)C(C)Sc2nc(-c3ccccc3)cc(C(F)(F)F)n2)C1 (centres undefined)	-	57	0	-	0
O=C1NC(=Nc2ccccc2Cl)SC1(CO)CO	0	0	0	0	-
COc1ccc(-c2c3c(nc4sc5c(=O)[nH]c(C)nc5c24)CCC3)cc1	-	-	0	-	0
Cc1nc(NN)nc(NCc2ccccc2)n1	0	0	0	0	0
O=C(C[C@@H]1C/C=C/CC[C@H](Cc2ccc(F)cc2)C(=O)O[C@H](c2ccccc2)CNC1=O)NCCO	0	67	-	0	-
O=C1[C@H]2[C@@H](c3ccc(Cl)cc3)N3C(=O)N(c4cccc(F)c4)C(=O)[C@@]3(Cc3ccc(Cl)cc3)[C@H]2C(=O)N1C1CCCCC1	-	-	-	-	0
c1ccc(-c2nnc3n2-c2ccccc2SC3)cc1	58	0	0	0	-
CN(C(=O)c1ccc(S(=O)(=O)c2cccc(Cl)c2)c([N+](=O)[O-])c1)C1CCCCC1	0	59	0	-	0
CCOc1ccc(-n2nnnc2SCC(=O)Nc2cccc(O)c2)cc1	0	0	0	27.5	0
CN(C)S(=O)(=O)c1cc(NC(=O)CN2CCc3ccccc32)ccc1Cl	0	0	-	0	74.6
Nc1nc(=O)n(C2OC(CO)C(O)C2O)cc1F (centres undefined)	-	62	0	0	0
O=C(Nc1ccc(Cl)cc1)Nc1nnc(CSCc2ccc(Cl)cc2)s1	0	71	0	0	0
Cc1[nH]n(-c2ccccc2)c(=O)c1N=Nc1ccc2c(c1)OCCO2	0	0	0	0	0
CC(=O)c1c(C)[nH]c(C(=O)OCC(=O)Nc2ccc(C)cc2[N+](=O)[O-])c1C	0	88	0	-	-
COc1cc(O)oc1C=Nc1ccc(Cl)cc1Cl	-	0	0	-	0
CCCC#Cc1ccc([C@@H]2[C@H]3CN(Cc4ccncc4)CCCCN3[C@H]2CO)cc1	0	-	-	0	0
CC(O)c1nc2ccccc2n1CC(=O)Nc1ccc2c(c1)OCCO2 (centres undefined)	0	0	0	0	-
